Reference: PubChem BioAssay
Results filed as inconclusive are left out. The source made the active and inactive calls. Cut-off read from the data, not from the text of the source, unless noted: active = inhibition above about 80%; inactive = the rest.

What was measured:
[1] = target: 6-phosphogluconate dehydrogenase, decarboxylating (Homo sapiens) (UniProt P52209); assay: 6PGD enzyme inhibitors, primary screen, biochemical, human, recombinant enzyme, NADPH absorbance (AID 1159550;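 active = at least 20% inhibition of 6-phosphogluconate dehydrogenase activity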); details: recombinant 6PGD, NADPH absorbance 341 nm; at 10 µM; stronger effect = higher value
[2] = sensitizers of A549 cells to miR-34 induction, primary screen, imaging, A549 dox-inducible miR-34, nuclei and caspase counts (AID 1347080;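 active = compounds whose cell count with miR-34 switched on is under 0.7 times the count with it off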); details: A549 miR-34 inducible, Hoechst nuclei count, 48 h
[3] = survival rescue of mitochondrial mutant cells in low glucose, primary screen, MELAS cybrids, Rieske KO mouse fibroblasts, CellTiter-Glo (AID 1508586;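 active = mean z-score across replicates of 1.96 or higher in either the MELAS or the Rieske mutant cell line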;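 note: z relative to plate mean and SD of compound and empty wells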)
[4] = LFS_MB_P medulloblastoma growth inhibition, cell-based, chromothripsis tumors, cisplatin or BGB combos (AID 1671449); details: LFS_MB_P medulloblastoma cells;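 note: cells exposed for 96 hours; 0% = vehicle DMSO and 100% = killing by high DMSO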
[5] = HDN33 neuroblastoma growth inhibition, cell-based, chromothripsis tumors, cisplatin or BGB combos (AID 1671450); details: HDN33 neuroblastoma cells, stronger effect = higher value;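 note: cells exposed to compound for four days; 0% = vehicle DMSO and 100% = cell killing by high DMSO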
[6] = ICB984 medulloblastoma cell growth inhibition, synergistic combos for chromothripsis tumors, cisplatin or BGB combos (AID 1671451; call rule not given here;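 note: cells exposed for 96 hours before readout; 0% = vehicle DMSO and 100% = killing by high DMSO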); details: ICB984 medulloblastoma cells, drug combinations, stronger effect = higher value
[7] = LFS_MB_1R medulloblastoma cell growth inhibition, synergistic combos for chromothripsis tumors, cisplatin or BGB combos (AID 1671452); details: LFS_MB_1R medulloblastoma cells, stronger effect = higher value;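 note: cells exposed for 96 hours before readout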
[8] = HTB85 osteosarcoma cell growth inhibition, synergistic combos for chromothripsis tumors, BGB or cisplatin IC20 combos (AID 1671453); details: HTB85 osteosarcoma cells, drug combinations, stronger effect = higher value;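 note: cells exposed for 96 hours before readout; 0% = vehicle DMSO and 100% = high DMSO killing control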
[9] = CRL2098 osteosarcoma cell growth inhibition, synergistic combos for chromothripsis tumors, BGB or cisplatin IC20 combos (AID 1671454); details: CRL2098 osteosarcoma cells, drug combinations, stronger effect = higher value;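 note: cells exposed for 96 h before readout; 0% = vehicle DMSO and 100% = killing by high DMSO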
[10] = HD-MB03 medulloblastoma cell growth inhibition, synergistic combos for chromothripsis tumors, BGB or cisplatin IC20 combos (AID 1671455; in the data active = inhibition above about 83%;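 note: 0% = vehicle DMSO and 100% = high DMSO as cytotoxic control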); details: HD-MB03 medulloblastoma cells, stronger effect = higher value
[11] = UWB1.289 ovarian carcinoma cell growth inhibition, synergistic combos for chromothripsis tumors, BGB or cisplatin combos (AID 1671456); details: UWB1.289 ovarian carcinoma cells, stronger effect = higher value;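 note: cells exposed to compound for four days; 0% = vehicle DMSO and 100% = killing by high DMSO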
[12] = LFS_MB_2R medulloblastoma cell growth inhibition, synergistic combos for chromothripsis tumors, cisplatin combos (AID 1671457); details: LFS_MB_2R medulloblastoma cells, stronger effect = higher value;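 note: cells exposed to compound for four days before readout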
[13] = MDA-MB-436 breast carcinoma cell growth inhibition, synergistic combos for chromothripsis tumors, BGB or cisplatin combos (AID 1671458; call rule not given here;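 note: cells exposed for 96 hours; 0% = vehicle DMSO and 100% = killing by high DMSO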); details: MDA-MB-436 breast carcinoma growth inhibition, drug combinations, stronger effect = higher value
[14] = UWB1.289_BRCA1 ovarian cancer growth, cell-based, BGB or cisplatin combinations (AID 1671459); details: UWB1.289 BRCA1 ovarian carcinoma, drug combinations, stronger effect = higher value
[15] = human astrocyte viability loss, single and combined drugs, cytotoxicity control for chromothriptic childhood tumor combination screen, cell-based, BGB or cisplatin IC20 combos (AID 1671460); details: Human astrocytes, drug combinations, stronger effect = higher value;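 note: cells exposed to compounds for 96 hours before viability readout; 0% = vehicle and 100% = killing control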
[16] = growth inhibition of BT084 medulloblastoma cells, cell-based, ICGC_MB145, cisplatin and BGB IC40 combos (AID 1671461); details: drug combinations, stronger effect = higher value;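 note: cells exposed to drugs for 96 hours; 0% = vehicle DMSO and 100% = high DMSO full killing control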
[17] = growth inhibition of RCMB18 medulloblastoma cells, cell-based, cisplatin and BGB IC40 combos (AID 1671462); details: stronger effect = higher value;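 note: cells exposed to compound for four days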
[18] = growth inhibition of CRL1545 osteosarcoma cells, cell-based, cisplatin and BGB IC20 combos (AID 1671464); details: stronger effect = higher value;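 note: cells exposed to compound for 96 hours before readout; 0% = vehicle DMSO and 100% = high DMSO killing control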
[19] = target: ATP-dependent translocase ABCB1 (Homo sapiens) (UniProt P08183); assay: MDR1 (ABCB1) efflux transporter inhibition, cell-based (AID 377; in the data active = fluorescence slope change above about 50%); details: MDR1-expressing cells, fluorescent substrate accumulation slope; stronger effect = higher value; concentration not given here
[20] = liver-stage malaria parasite growth inhibition, primary screen, cell-based, HepG2, luciferase luminescence, HepG2 viability (AID 624349; in the data active = parasite load remaining mostly below about 12%, no sharp cut-off; inactive = mostly above about 10%;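 note: 100% = mean of DMSO negative control wells on the same plate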); details: P. berghei liver stage in HepG2, luciferase luminescence, concentration not given here; parasite load remaining: stronger effect = lower value; viability: measured here: HepG2 viability without parasites
[21] = target: NAD(+) hydrolase SARM1 (Homo sapiens) (UniProt Q6SZW1); assay: SARM1 TIR NADase inhibitors, cell lysate, NAD-Glo luminescence (AID 1508614;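 active = compound whose remaining NAD level is above about 45 nM, limit read from the data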;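 note: higher remaining NAD means stronger inhibition of SARM1 NADase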); details: SAM-TIR HEK293T lysate NADase, at 1 µM, stronger effect = higher value
[22] = target: Mitogen-activated protein kinase 7 (Homo sapiens) (UniProt Q13164); assay: ERK5 transactivation activators in reporter cells, primary screen, cell-based, HTS (AID 1508626;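 active = luciferase signal above three times the same-plate solvent-only control wells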;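 note: luciferase driven by Gal4-ERK5 fusion binding five Gal4 sites before minimal TATA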); details: HeLa Gal4-ERK5 transactivation, 18 h, at 5 µM, stronger effect = higher value
[23] = stronger effect = lower value, cell number ratio, induced over uninduced
[24] = measured here: relative caspase fold change +Dox/-Dox
[25] = measured here: total cells with miR-34 induction, stronger effect = lower value
[26] = measured here: total cells without miR-34 induction
[27] = measured here: combination with BGB IC40, at 0.05 µM
[28] = measured here: with BGB IC20 combination, at 0.5 µM
[29] = measured here: with cisplatin IC20 combination, at 0.5 µM
[30] = measured here: combination with cisplatin, at 0.5 µM
[31] = measured here: combination with cisplatin, at 5 µM

Sequence of 6-phosphogluconate dehydrogenase, decarboxylating (Homo sapiens) (P52209 whole entry, looked up): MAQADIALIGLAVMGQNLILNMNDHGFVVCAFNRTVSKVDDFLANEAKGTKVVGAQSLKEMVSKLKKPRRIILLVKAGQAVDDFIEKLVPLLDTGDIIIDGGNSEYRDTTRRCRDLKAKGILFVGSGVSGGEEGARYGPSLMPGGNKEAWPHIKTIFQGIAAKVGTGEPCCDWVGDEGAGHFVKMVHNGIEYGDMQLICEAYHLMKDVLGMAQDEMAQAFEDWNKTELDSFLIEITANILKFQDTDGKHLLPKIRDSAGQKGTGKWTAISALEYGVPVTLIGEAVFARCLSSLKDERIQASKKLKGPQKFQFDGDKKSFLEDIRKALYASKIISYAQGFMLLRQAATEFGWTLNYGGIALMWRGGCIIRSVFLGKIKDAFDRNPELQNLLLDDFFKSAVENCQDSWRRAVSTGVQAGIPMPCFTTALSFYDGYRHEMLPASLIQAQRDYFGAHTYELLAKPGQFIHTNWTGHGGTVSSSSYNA
Sequence of ATP-dependent translocase ABCB1 (Homo sapiens) (P08183 whole entry, looked up): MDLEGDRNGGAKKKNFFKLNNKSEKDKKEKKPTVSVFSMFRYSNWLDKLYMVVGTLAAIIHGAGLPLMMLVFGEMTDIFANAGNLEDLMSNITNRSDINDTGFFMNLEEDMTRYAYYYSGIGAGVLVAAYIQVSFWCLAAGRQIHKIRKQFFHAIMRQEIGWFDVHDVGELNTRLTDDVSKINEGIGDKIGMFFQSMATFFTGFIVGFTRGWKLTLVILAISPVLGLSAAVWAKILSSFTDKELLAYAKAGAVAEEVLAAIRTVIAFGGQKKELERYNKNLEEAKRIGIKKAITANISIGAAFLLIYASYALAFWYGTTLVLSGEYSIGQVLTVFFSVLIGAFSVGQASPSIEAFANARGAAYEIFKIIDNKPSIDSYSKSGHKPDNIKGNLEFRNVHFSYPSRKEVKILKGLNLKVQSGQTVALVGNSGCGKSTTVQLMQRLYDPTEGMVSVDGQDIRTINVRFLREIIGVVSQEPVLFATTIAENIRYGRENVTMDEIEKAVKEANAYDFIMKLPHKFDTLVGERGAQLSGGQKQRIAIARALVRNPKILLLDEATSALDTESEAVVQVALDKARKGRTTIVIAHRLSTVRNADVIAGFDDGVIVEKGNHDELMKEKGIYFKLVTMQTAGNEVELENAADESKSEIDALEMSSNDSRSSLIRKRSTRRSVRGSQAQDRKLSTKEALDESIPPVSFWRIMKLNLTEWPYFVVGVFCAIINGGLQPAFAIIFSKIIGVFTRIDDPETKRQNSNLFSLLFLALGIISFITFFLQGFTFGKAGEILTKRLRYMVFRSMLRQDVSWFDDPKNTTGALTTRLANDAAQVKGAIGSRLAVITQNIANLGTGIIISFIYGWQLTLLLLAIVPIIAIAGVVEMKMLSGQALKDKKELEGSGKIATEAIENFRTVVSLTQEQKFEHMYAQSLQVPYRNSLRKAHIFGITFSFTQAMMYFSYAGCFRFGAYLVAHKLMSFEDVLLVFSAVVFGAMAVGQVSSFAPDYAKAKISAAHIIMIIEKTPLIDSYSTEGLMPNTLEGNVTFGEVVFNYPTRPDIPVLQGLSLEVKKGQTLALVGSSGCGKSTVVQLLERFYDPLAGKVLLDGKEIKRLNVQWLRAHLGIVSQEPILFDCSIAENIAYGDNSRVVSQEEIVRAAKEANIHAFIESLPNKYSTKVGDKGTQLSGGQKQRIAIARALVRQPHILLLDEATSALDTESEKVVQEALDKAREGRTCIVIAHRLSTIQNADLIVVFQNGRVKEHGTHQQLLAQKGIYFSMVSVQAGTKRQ
Sequence of Mitogen-activated protein kinase 7 (Homo sapiens) (Q13164 whole entry, looked up, the tested form may be a part): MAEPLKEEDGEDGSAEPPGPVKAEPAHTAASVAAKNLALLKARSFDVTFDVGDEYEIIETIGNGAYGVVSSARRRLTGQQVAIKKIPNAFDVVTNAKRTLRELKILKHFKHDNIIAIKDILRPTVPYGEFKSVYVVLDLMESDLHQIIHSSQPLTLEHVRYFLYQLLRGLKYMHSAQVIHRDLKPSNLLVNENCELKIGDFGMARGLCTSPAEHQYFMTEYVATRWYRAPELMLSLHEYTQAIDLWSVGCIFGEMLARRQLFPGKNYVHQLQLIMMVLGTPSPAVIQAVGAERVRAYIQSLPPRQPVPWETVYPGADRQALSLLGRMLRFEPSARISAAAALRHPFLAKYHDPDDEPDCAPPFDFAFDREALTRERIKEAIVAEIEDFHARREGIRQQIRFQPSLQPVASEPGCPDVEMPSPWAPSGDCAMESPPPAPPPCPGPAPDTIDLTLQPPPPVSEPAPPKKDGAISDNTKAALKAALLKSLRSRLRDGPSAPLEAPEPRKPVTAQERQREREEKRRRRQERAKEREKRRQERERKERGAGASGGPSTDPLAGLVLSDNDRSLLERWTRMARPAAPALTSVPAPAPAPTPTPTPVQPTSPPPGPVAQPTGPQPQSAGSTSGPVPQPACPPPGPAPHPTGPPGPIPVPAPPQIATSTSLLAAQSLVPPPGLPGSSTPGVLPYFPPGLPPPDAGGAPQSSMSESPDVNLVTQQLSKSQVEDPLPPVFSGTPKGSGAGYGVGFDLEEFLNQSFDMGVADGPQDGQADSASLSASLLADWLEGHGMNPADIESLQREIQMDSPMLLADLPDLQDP
Sequence of NAD(+) hydrolase SARM1 (Homo sapiens) (Q6SZW1 whole entry, looked up, the tested form may be a part): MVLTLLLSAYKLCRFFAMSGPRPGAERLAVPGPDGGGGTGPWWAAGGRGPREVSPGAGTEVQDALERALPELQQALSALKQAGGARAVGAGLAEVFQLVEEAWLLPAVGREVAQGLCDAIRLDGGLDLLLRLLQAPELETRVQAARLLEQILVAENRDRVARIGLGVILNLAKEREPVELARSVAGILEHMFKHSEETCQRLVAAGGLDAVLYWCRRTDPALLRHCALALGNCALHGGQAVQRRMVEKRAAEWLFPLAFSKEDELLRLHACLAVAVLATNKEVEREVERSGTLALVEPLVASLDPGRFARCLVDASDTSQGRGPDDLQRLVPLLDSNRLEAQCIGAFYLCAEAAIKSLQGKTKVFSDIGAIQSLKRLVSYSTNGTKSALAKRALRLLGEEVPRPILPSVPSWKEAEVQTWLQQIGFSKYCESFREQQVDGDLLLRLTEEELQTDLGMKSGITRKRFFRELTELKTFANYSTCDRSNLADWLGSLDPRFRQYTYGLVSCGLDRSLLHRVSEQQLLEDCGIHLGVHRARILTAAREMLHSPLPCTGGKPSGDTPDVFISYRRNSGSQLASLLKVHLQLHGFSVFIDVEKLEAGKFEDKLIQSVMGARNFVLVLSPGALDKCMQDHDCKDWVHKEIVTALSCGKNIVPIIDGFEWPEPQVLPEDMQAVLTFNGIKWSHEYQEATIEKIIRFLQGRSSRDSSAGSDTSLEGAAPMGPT

In the case of `CN(N=O)C(=O)NC1C(O)OC(CO)C(O)C1O` (stereo not given), the inhibition [1] is reported as -8.43% (inactive), the fold change [2, 23] is reported as 0.895 (inactive) and the fold change [2, 24] is reported as 0.982. For the same compound, the cell count [2, 25] was 7750, the cell count [2, 26] was 8650 and the z-score ([3]; MELAS cybrid survival, CellTiter-Glo 48 h, stronger effect = higher value) was -0.392 (inactive). For the same compound, the z-score ([3]; Rieske KO mouse fibroblast survival, CellTiter-Glo 72 h) was 0.645, the inhibition ([4]; at 0.5 µM, stronger effect = higher value) was -5.09% (inactive) and the inhibition ([4]; measured here: combination with BGB IC20, at 0.005 µM) was 2.88%. For the same compound, the inhibition ([4]; measured here: combination with BGB IC40, at 0.005 µM) was -23%, the inhibition [4, 27] was 9.79% and the inhibition ([4]; measured here: combination with cisplatin, at 0.5 µM, stronger effect = higher value) was 18.7%. For the same compound, the inhibition ([4]; measured here: combination with cisplatin, at 5 µM, stronger effect = higher value) was -15%, the inhibition ([5]; BGB combo, at 5 µM) was -42.3% and the inhibition ([5]; at 0.5 µM) was -18.9% (inactive). For the same compound, the inhibition ([5]; cisplatin combo, at 5 µM) was -31.9%, the inhibition [5, 28] was -17.4% and the inhibition [5, 29] was -13.6%. The inhibition ([5]; single agent, at 5 µM) was -38.9%, the inhibition ([6]; BGB IC20 combo, at 0.005 µM) was -31.3% and the inhibition ([6]; BGB IC40 combo, at 0.005 µM) was -16.7%. For the same compound, the inhibition ([6]; BGB IC40 combo, at 0.05 µM) was -24.6%, the inhibition ([6]; at 0.5 µM) was -5.69% (inactive) and the inhibition ([6]; cisplatin combo, at 0.05 µM) was -31%. For the same compound, the inhibition ([6]; cisplatin combo, at 0.5 µM) was -0.064%, the inhibition ([6]; cisplatin combo, at 5 µM) was -5.86% and the inhibition ([6]; measured here: 5 uM single agent, at 5 µM) was -8.73%. For the same compound, the inhibition ([7]; at 0.5 µM) was -12.5% (inactive), the inhibition [7, 27] was 0.459% and the inhibition [7, 30] was -24.7%. For the same compound, the inhibition [7, 31] was -26.7%, the inhibition ([8]; at 0.5 µM) was -27.9% (inactive) and the inhibition ([8]; measured here: with BGB IC20, at 0.5 µM) was -20.4%. For the same compound, the inhibition ([8]; measured here: with BGB IC20, at 5 µM) was -14.4%, the inhibition ([8]; measured here: with cisplatin IC20, at 0.5 µM) was -29.4% and the inhibition ([8]; measured here: with cisplatin IC20, at 5 µM) was -17.4%. For the same compound, the inhibition ([8]; single agent, at 5 µM) was -23.4%, the inhibition ([9]; at 0.5 µM) was -39.9% (inactive) and the inhibition ([9]; measured here: combination with BGB at IC20, at 0.5 µM) was -31.6%. For the same compound, the inhibition ([9]; measured here: combination with cisplatin at IC20, at 0.5 µM) was -51.1%, the inhibition ([10]; at 0.5 µM) was -11.6% (inactive) and the inhibition ([10]; measured here: combo with BGB at IC20, at 0.5 µM) was -2.88%. For the same compound, the inhibition ([10]; measured here: combo with cisplatin at IC20, at 0.5 µM) was -22.4%, the inhibition ([11]; at 0.5 µM) was -9.59% (inactive) and the inhibition ([11]; measured here: inhibition with BGB combination, at 0.05 µM) was -0.199%. The inhibition ([11]; measured here: inhibition with cisplatin combination, at 0.05 µM) was -7.77%, the inhibition ([12]; at 0.5 µM) was -6.59% (inactive) and the inhibition [12, 30] was -12.5%. For the same compound, the inhibition [12, 31] was -15.1%, the inhibition ([13]; at 0.5 µM) was -6.07% (inactive) and the inhibition ([13]; measured here: BGB combination, at 0.5 µM) was -5.12%. For the same compound, the inhibition ([13]; measured here: BGB combination, at 5 µM) was 4.69%, the inhibition ([13]; measured here: cisplatin combination, at 0.5 µM) was -11.2% and the inhibition ([13]; measured here: cisplatin combination, at 5 µM) was 0.976%. The inhibition ([14]; BGB combination, concentration series, at 5 µM) was -8.48%, the inhibition ([14]; at 0.5 µM) was -13% (inactive) and the inhibition ([14]; cisplatin combination, concentration series, at 5 µM) was 0.433%. For the same compound, the inhibition ([15]; at 0.5 µM) was -2.34% (inactive), the inhibition ([15]; measured here: combo with BGB IC20, at 0.5 µM) was -2.11% and the inhibition ([15]; measured here: combo with cisplatin IC20, at 0.5 µM) was -7.96%. For the same compound, the inhibition ([16]; at 0.5 µM) was 9.28% (inactive), the inhibition ([16]; cisplatin combination, at 0.5 µM) was 2.65% and the inhibition ([16]; cisplatin combination, at 5 µM) was -74.8%. For the same compound, the inhibition ([16]; measured here: BGB IC40 combination 0.05 uM, at 0.05 µM) was -4.62%, the inhibition ([16]; single agent, at 5 µM) was 14.7% and the inhibition ([17]; at 0.5 µM) was 8.81% (inactive). The inhibition ([17]; cisplatin combo, at 5 µM) was -9.42%, the inhibition ([17]; measured here: BGB IC40 combination, at 0.05 µM) was -16.3% and the inhibition [17, 30] was -21.8%. For the same compound, the inhibition ([17]; single agent, at 5 µM) was -8.26%, the inhibition ([18]; at 0.5 µM) was 3.09% (inactive) and the inhibition [18, 28] was -18.9%. The inhibition [18, 29] was 12.7%, the inhibition ([18]; single agent, at 0.05 µM) was -1.79% and the inhibition ([18]; single agent, at 5 µM) was -17.1%.
With `C=C1CC[C@H](O)C/C1=C/C=C1\CCC[C@]2(C)[C@@H]([C@H](C)/C=C/[C@H](C)C(C)C)CC[C@@H]12` the fluorescence slope change [19] was 66.6% (active), the parasite load remaining [20] was 50.6% (inactive) and the viability [20] was 130%. For the same compound, the inhibition [1] was 12.3% (inactive), the fold change [2, 23] was 0.934 (inactive) and the fold change [2, 24] was 1.53. For the same compound, the cell count [2, 25] was 7580, the cell count [2, 26] was 8110 and the remaining NAD [21] was 10 nM (inactive). For the same compound, the luciferase signal [22] was 144 AU (inactive).
